These results are taken from PubChem BioAssay (EPA / NIEHS).

Active and inactive are the calls of the source. How the source made its calls: active means hit-call score of the fitted dose curve at least 0.9, where 1 is the maximum; inactive means score below 0.9.

Assay [1] can be described thus: ATG_ERE_CIS: Attagene CIS-FACTORIAL HepG2 Assay for Estrogen Response Element (ERE) (AID 2282940). The conditions noted are these: HepG2 ERE cis-reporter, Attagene RNA transcript; actives raise or lower the signal. In a few lines:
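After a 24 h chemical treatment, RNA from reporter-transfected HepG2 cells is reverse-transcribed, PCR-amplified and fluorescently labelled. Fragments separated by capillary electrophoresis give reporter signal; DMSO serves as negative control.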

The nature of assay [2]: ATG_Ets_CIS: Attagene CIS-FACTORIAL HepG2 Assay for human Erythroblast Transformation Specific (ETS) (AID 2282941). The conditions noted are these: HepG2 ETS cis-reporter transcription, actives raise or lower the signal. In a few lines: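 Steps: transfect HepG2 with multiple reporter units; treat compound 24 h; isolate RNA, DNase-treat, reverse-transcribe; PCR-amplify, label with 6-FAM, digest with HpaI; separate by capillary electrophoresis. Activity fitted both directions versus DMSO.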

For assay [3], the target named is Hepatocyte nuclear factor 3-beta (Homo sapiens) (UniProt Q9Y261). Kind of assay: ATG_FoxA2_CIS: Attagene CIS-FACTORIAL HepG2 Assay for human Forkhead box A2 (FOXA2) (AID 2282942). The conditions noted are these: HepG2 cis-reporter transcription factor activity, 24 h; actives raise or lower the signal. In a few lines: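 HepG2 cells transiently transfected with multiple cis-regulated reporter transcription units, dosed for 24 h. Reporter mRNA measured by RT-PCR, 6-FAM labelling, HpaI digestion and capillary electrophoresis; bidirectional fitting against DMSO baseline.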
Sequence of Hepatocyte nuclear factor 3-beta (Homo sapiens) (Q9Y261 whole entry, looked up): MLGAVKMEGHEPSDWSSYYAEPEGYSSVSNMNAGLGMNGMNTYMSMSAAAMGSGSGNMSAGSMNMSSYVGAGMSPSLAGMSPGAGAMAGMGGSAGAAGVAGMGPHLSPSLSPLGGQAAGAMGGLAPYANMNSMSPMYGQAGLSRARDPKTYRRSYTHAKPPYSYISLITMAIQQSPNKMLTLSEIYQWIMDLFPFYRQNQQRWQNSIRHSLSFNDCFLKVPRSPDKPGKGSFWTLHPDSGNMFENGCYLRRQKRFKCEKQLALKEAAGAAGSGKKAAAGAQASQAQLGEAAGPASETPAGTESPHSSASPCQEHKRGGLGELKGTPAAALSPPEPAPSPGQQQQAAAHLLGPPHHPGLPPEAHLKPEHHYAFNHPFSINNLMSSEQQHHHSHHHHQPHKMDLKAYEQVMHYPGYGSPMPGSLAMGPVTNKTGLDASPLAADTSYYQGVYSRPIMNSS

A short description of assay [4]: ATG_FoxO_CIS: Attagene CIS-FACTORIAL HepG2 Assay for human Forkhead box O (FoxO) (AID 2282943). The conditions noted are these: HepG2 Attagene cis-reporter, FoxO element, mRNA; actives raise or lower the signal. In a few lines: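 24 h chemical exposure, HepG2 with transient cis-MRTU transfection. RNA extraction, oligo(dT) RT, reporter-specific PCR, primer-extension labelling, HpaI digestion, CE fragment analysis; bidirectional fit, DMSO baseline.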

Assay [5] in a line: ATG_GATA_CIS: Attagene CIS-FACTORIAL HepG2 Assay for human GATA Binding Protein (AID 2282944). The conditions noted are these: HepG2 GATA cis-element reporter, Attagene multiplex mRNA; actives raise or lower the signal. In a few lines:
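Cells: HepG2, transiently transfected with cis-regulated reporter transcription units. Exposure: 24 h. Detection: RT-PCR plus capillary electrophoresis of FAM-labeled fragments. Analysis: bidirectional, DMSO as baseline.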

Assay [6] is described as follows: ATG_GLI_CIS: Attagene CIS-FACTORIAL HepG2 Assay for human Zinc Finger Protein GLI1 (AID 2282945). The conditions noted are these: HepG2, Attagene cis-factorial reporter mRNA, GLI element; actives raise or lower the signal. The method, boiled down:
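HepG2 cells transiently transfected with cis-promoter multiplexed reporter units report endogenous transcription factor activity. After 24 h chemical exposure, reporter mRNA was quantified by RT-PCR, 6-FAM labelling, HpaI digestion and capillary electrophoresis, with bidirectional fitting against DMSO.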

Assay [7] deals with Bile acid receptor (Homo sapiens) (UniProt Q96RI1). As to the kind of experiment: ATG_IR1_CIS: Attagene CIS-FACTORIAL HepG2 Assay for human Nuclear Receptor Subfamily 1 Group H Member 4 (NR1H4), IR1 submotif (AID 2282946). Particulars: IR1 reporter transcription, actives raise or lower the signal. In a few lines:
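Transient MRTU transfection, HepG2; 24 h dosing; RNA → RT-PCR → 6-FAM primer extension → HpaI digest → capillary electrophoresis fluorescence. Gain/loss of signal fitted relative to DMSO.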

Assay [8] can be described thus: ATG_GRE_CIS: Attagene CIS-FACTORIAL HepG2 Assay for human Glucocorticoid Response Elements (GRE) (AID 2282947). Particulars: HepG2 GRE cis-reporter, Attagene multiplex mRNA; actives raise or lower the signal. The method, boiled down:
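HepG2 cells transiently transfected with multiple cis-promoter reporter units measure endogenous TF activity; 24 h compound exposure. Reporter mRNA quantified by RT-PCR, FAM labelling, HpaI digestion and capillary electrophoresis; bidirectional fit vs DMSO baseline.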

The nature of assay [9]: ATG_ISRE_CIS: Attagene CIS-FACTORIAL HepG2 Assay for human Interferon Regulatory Factor 1 (IRF1) binding to an Interferon-Stimulated Response Element (ISRE) (AID 2282948). The conditions noted are these: HepG2 ISRE cis-reporter (Attagene), mRNA transcription readout; actives raise or lower the signal. The method, boiled down: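 Transfected HepG2 (multiple reporter transcription units, cis elements) dosed 24 h. RNA → oligo(dT) RT → PCR → 6-FAM primer extension → HpaI → CE. DMSO = negative control/baseline.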

Assay [10] is described as follows: ATG_M_32_CIS: Attagene CIS-FACTORIAL HepG2 Assay for M32 Transcription Factor (Internal Marker) (AID 2282949).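 Further: background control marker of the multiplexed CIS panel rather than a real target.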 The conditions noted are these: HepG2 Attagene cis-factorial M32 reporter, mRNA; actives raise or lower the signal. The method, boiled down: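 Internal background marker read-out: RT-PCR/capillary electrophoresis fluorescence of reporter transcripts from transiently transfected HepG2 cells after 24 h chemical exposure. Activity fitted bidirectionally relative to DMSO negative control.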

Sequence of Bile acid receptor (Homo sapiens) (Q96RI1 whole entry, looked up): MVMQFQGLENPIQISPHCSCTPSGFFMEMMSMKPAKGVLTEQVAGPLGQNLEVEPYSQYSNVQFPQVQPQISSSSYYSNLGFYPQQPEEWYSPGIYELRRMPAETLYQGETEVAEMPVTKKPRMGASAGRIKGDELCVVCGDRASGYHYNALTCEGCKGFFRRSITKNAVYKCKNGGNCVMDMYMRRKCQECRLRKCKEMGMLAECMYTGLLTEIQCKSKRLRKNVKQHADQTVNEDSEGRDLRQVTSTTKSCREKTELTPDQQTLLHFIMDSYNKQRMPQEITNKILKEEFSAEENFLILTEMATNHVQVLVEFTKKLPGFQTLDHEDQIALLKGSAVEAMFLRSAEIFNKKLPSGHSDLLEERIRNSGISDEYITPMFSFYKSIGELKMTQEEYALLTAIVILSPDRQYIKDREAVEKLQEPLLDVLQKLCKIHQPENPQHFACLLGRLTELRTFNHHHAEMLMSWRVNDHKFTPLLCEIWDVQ

As to `O=[N+]([O-])c1ccc2c3c(cccc13)CC2`, the compound was called inactive in [1], in assay [2], in assay [3], in [4], in assay [5] and in assay [6]. Also, the call in assay [7], in assay [8], in [9] and in [10] was inactive.

For the compound `Clc1ccc(COC(Cn2ccnc2)c2ccc(Cl)cc2Cl)cc1` (stereo not given), the call in [1], in assay [2], in assay [3], in assay [4], in assay [5] and in assay [6] was inactive. Besides, the compound was called inactive in [7], in assay [8], in [9] and in assay [10].

The term AC50 denotes the concentration at which the activity in the assay is half-maximal. For `CC(=O)OC(c1ccccc1)C(Cl)(Cl)Cl` (stereo not given), the AC50 in assay [1] is 73.8 µM (active). The result in [2], in assay [3], in assay [4], in assay [5], in assay [6] and in [7] was inactive. Further, the outcome in assay [9] and in [10] was inactive.

As for `CC(=[OH+])/C=C(/C)[O-].CC(=[OH+])/C=C(/C)[O-].CC(=[OH+])/C=C(/C)[O-].[Al]`, the outcome in [1], in assay [2], in [3], in assay [4], in [5] and in [6] was inactive. The call in [7], in assay [8], in assay [9] and in assay [10] was inactive.

Regarding `O=C(Cc1ccccc1)c1ccccc1`, in assay [1], the AC50 was 24.9 µM (active). Besides, the compound was classed as inactive in assay [2], in assay [3], in assay [4], in [5], in [6] and in assay [7]. Besides, the result in assay [8], in assay [9] and in assay [10] was inactive.

Turning to `C[C@@H](Oc1ccc(Cl)cc1Cl)C(=O)O`, the compound was called inactive in assay [1], in assay [2], in assay [3], in assay [4], in assay [5] and in assay [6]. Besides, the result in assay [7], in assay [8], in [9] and in assay [10] was inactive.

Regarding `O=C(c1ccccc1)C(Cl)Cl`, the result in assay [1], in assay [2], in assay [3], in [5], in assay [6] and in assay [10] was inactive. Also, the values for the AC50 in assay [4], in assay [7] and in assay [9] were 26.4 µM (active), 5.81 µM (active) and 14.9 µM (active), respectively.

Take `CCCCOCCOC(C)=O`: the result in [1], in assay [2], in assay [3], in assay [4], in [5] and in [6] was inactive. Moreover, the compound was called inactive in [7], in assay [8], in [9] and in [10].

As to `CCOP(=S)(OCC)Oc1nc(Cl)c(Cl)cc1Cl`, the AC50 in [1] was 27.5 µM (active); in assay [6], 71.9 µM (active); in [7] it was 26.4 µM (active); in assay [9], 27.2 µM (active). In addition, the compound was classed as inactive in assay [2], in assay [3], in assay [4], in assay [5], in [8] and in assay [10].

Take `ClC1(Cl)C2(Cl)C3(Cl)C4(Cl)C(Cl)(Cl)C5(Cl)C3(Cl)C1(Cl)C5(Cl)C24Cl` (stereo not given): the result in assay [1], in [2], in assay [3], in assay [4], in assay [5] and in assay [6] was inactive. For the same compound, the compound was called inactive in [7], in assay [8], in assay [9] and in [10].

On to `CC(=[OH+])/C=C(/C)[O-].CC(=[OH+])/C=C(/C)[O-].CC(=[OH+])/C=C(/C)[O-].[Fe]`, for which the compound was called inactive in assay [1], in assay [2], in assay [3], in assay [4], in [5] and in assay [6]. For the same compound, the outcome in [7], in assay [8], in [9] and in [10] was inactive.

For the compound `CC(=O)[O][Hg][c]1ccccc1`, the outcome in [1], in assay [2], in assay [3], in [4], in assay [5] and in assay [6] was inactive. The compound was classed as inactive in [7], in assay [9] and in assay [10]. Moreover, the AC50 in assay [8] is 3.71 µM (active).

For the compound `C=C(C)C(=O)[O][Sn]([CH2]CCC)([CH2]CCC)[CH2]CCC`, the outcome in assay [1], in [2], in assay [3], in assay [5], in [6] and in [8] was inactive. In [10], the result was inactive. In addition, the AC50 in assay [4] is 0.665 µM (active); in [7], 0.0112 µM (active); in assay [9], 0.612 µM (active).

As to `CCC(=O)C(CC(C)N(C)C)(c1ccccc1)c1ccccc1` (stereo not given), the result in assay [1], in [2], in [3], in assay [4], in assay [5] and in assay [6] was inactive. The compound was called inactive in assay [7], in [8], in [9] and in assay [10].

On to `COC[C@H](C)N(C(=O)CCl)c1c(C)csc1C`, for which the result in assay [1], in assay [2], in [3], in [4], in [5] and in assay [6] was inactive. The outcome in [7], in assay [9] and in [10] was inactive.

Consider `[O-][Cl+2]([O-])O`, for which the compound was classed as inactive in [1], in assay [2], in [3], in assay [4], in assay [5] and in assay [6]. In addition, the compound was called inactive in assay [7], in [9] and in assay [10].

For `CC(C)(C)c1cc(O)ccc1O`, the result in assay [1], in assay [2], in [3], in [4], in [5] and in assay [6] was inactive. The outcome in assay [7], in assay [8], in assay [9] and in assay [10] was inactive.

As for `C(=NC1CCCCC1)=NC1CCCCC1`, the call in assay [1], in [2], in assay [3], in [4], in assay [5] and in assay [6] was inactive. Further, the outcome in assay [7] and in [10] was inactive. Moreover, the AC50 in assay [9] is 17.7 µM (active).

`Oc1ccc(-c2ccccc2)cc1`: the AC50 is 2.15 µM (active) in assay [1] and 179 µM (active) in assay [9]. Also, the compound was called inactive in assay [2], in [3], in assay [4], in assay [5], in [6] and in assay [7]. Moreover, the compound was classed as inactive in assay [8] and in [10].

Regarding `c1cc[c]([Hg][c]2ccccc2)cc1`, the compound was called inactive in [1], in assay [2], in assay [3], in [4], in assay [5] and in assay [6]. Moreover, the compound was classed as inactive in assay [7], in assay [8], in [9] and in [10].

In the case of `CCC(C)(C)c1ccc(O)c(C(C)(C)CC)c1`, the compound was called inactive in assay [1], in assay [2], in assay [3], in assay [4], in assay [5] and in assay [6]. Also, the outcome in assay [8], in [9] and in assay [10] was inactive. Moreover, the AC50 in assay [7] was 5.81 µM (active).

In the case of `Cl/C=C\C[N+]12CN3CN(CN(C3)C1)C2`, the outcome in [1], in [2], in assay [3], in assay [4], in [5] and in [6] was inactive. For the same compound, the compound was called inactive in [8] and in assay [10]. In addition, the AC50 was 44.6 µM (active) in assay [7] and 100 µM (active) in assay [9].
